This is part of a sample that, as a whole, favours compounds with a hit. Of some 79,000 tested, about 15% had one in any assay. Active and inactive are the calls of the source. Cut-off read from the data, not from the text of the source: active = growth inhibition above about 70%; inactive = the rest.
Tests used:
[1] = NCI Yeast Anticancer Drug Screen. Data for the mec2-1 strain (AID 157); conditions: S. cerevisiae mec2-1 strain, hits give high values
Method in brief: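 Test agents were screened against the mec2-1 yeast strain, with defined DNA repair or cell cycle alteration. Growth was scored as inhibition against vehicle-only controls.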

[2] = NCI Yeast Anticancer Drug Screen. Data for the rad14 strain (AID 159);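 note: 0% = growth of vehicle-treated control cultures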; conditions: S. cerevisiae rad14 strain growth inhibition, hits give high values
Method in brief: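 Vehicle-treated cultures served as the baseline for growth inhibition of a DNA repair-mutant yeast strain exposed to each compound.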

[3] = NCI Yeast Anticancer Drug Screen. Data for the sgs1 mgt1 strain (AID 161);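 note: 0% = growth of cultures given vehicle only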; conditions: S. cerevisiae sgs1 mgt1 strain, hits give high values
Method in brief: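 Mutant yeast exposed to compound; growth scored against vehicle-only wells.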

[4] = NCI Yeast Anticancer Drug Screen. Data for the CLN2oe strain (AID 163);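 note: 0% = growth of vehicle-only control cultures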; conditions: S. cerevisiae CLN2oe strain, hits give high values
Method in brief: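 Here, growth inhibition in a cell-cycle-altered yeast strain after compound exposure was quantified against vehicle control growth.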

[5] = NCI Yeast Anticancer Drug Screen. Data for the cln2 rad14 strain (AID 165);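 note: 0% = growth equal to vehicle treated cultures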; conditions: S. cerevisiae cln2 rad14 strain, hits give high values
Method in brief: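 Growth of compound-exposed yeast (cln2 rad14 genotype) measured and expressed as inhibition relative to vehicle.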

[6] = NCI Yeast Anticancer Drug Screen. Data for the bub3 strain (AID 167); conditions: S. cerevisiae bub3 mutant strain, hits give high values
Method in brief: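 Inhibition values come from growth of compound-treated mutant yeast normalised to vehicle-treated controls.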

[7] = NCI Yeast Anticancer Drug Screen. Data for the wt2 strain (AID 169);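 note: 0% = growth of vehicle-treated yeast cultures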; conditions: S. cerevisiae wt2 strain growth inhibition, hits give high values
Method in brief: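 Genetically defined yeast strains from a DNA-repair/cell-cycle panel were used. Compound-exposed yeast growth was measured, and the inhibition was calculated relative to vehicle treatment.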

[8] = NCI Yeast Anticancer Drug Screen. Data for the mlh1 strain (AID 171);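 note: 0% = growth of vehicle-treated control cultures of the same strain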; conditions: S. cerevisiae mlh1 strain growth inhibition, hits give high values
Method in brief: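 Here the genetically defined yeast mutant is grown with each compound, and the extent to which its growth falls below that of vehicle-exposed cells is reported.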

[9] = NCI Yeast Anticancer Drug Screen. Data for the sgs1 strain (AID 173);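 note: 0% = growth of vehicle-only control cultures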; conditions: S. cerevisiae sgs1 mutant, hits give high values
Method in brief: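 Relative growth inhibition, referenced to vehicle, was determined in a yeast strain with a defined alteration affecting DNA damage repair or cell cycle control after compound exposure.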

[10] = NCI Yeast Anticancer Drug Screen. Data for the mlh1 rad18 strain (AID 175); conditions: S. cerevisiae mlh1 rad18 strain growth inhibition, hits give high values
Method in brief: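 In this whole-cell yeast screen, a strain with altered DNA damage repair is challenged with compound, and its growth is measured against matched vehicle-treated controls.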

[11] = NCI Yeast Anticancer Drug Screen. Data for the rad18 strain (AID 177); conditions: S. cerevisiae rad18 mutant growth inhibition, hits give high values
Method in brief: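 Screen uses a yeast strain with a defined lesion in DNA damage repair; compound effect is read as loss of growth compared to untreated vehicle cultures.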

[12] = NCI Yeast Anticancer Drug Screen. Data for the rad52 strain (AID 147);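 note: 0% = growth of vehicle-treated control cultures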; conditions: S. cerevisiae rad52 mutant growth inhibition, hits give high values
Method in brief: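 Measured: yeast growth inhibition. System: strain with a defined DNA damage repair alteration. Reference: vehicle-treated control cultures.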

[13] = NCI Yeast Anticancer Drug Screen. Data for the wt1 strain (AID 149);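 note: 0% = growth of vehicle-treated wt1 cultures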; conditions: S. cerevisiae wt1 strain (SPY 50644) growth inhibition, hits give high values
Method in brief: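 Vehicle-normalised growth inhibition; strain wt1; compound exposure.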

[14] = NCI Yeast Anticancer Drug Screen. Data for the rad50EPP+ strain (AID 151);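 note: 0% = growth of vehicle-treated control cultures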; conditions: S. cerevisiae rad50 mutant strain, hits give high values
Method in brief: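 One strain with a rad50 alteration (rad50EPP+) was compound-treated, its growth then compared to that of vehicle controls.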

[15] = NCI Yeast Anticancer Drug Screen. Data for the mgt1 strain (AID 153); conditions: S. cerevisiae mgt1 mutant growth inhibition, hits give high values
Method in brief: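 After exposure of the mgt1 yeast mutant to compound, growth was measured and reported as inhibition compared with vehicle controls.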

[16] = NCI Yeast Anticancer Drug Screen. Data for the rad50 strain (AID 155);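 note: 0% = growth of vehicle-only cultures of the same strain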; conditions: S. cerevisiae rad50 strain growth inhibition, hits give high values
Method in brief: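 A DNA repair-deficient yeast mutant serves as the test organism; compound-induced growth inhibition is calculated against vehicle-treated cells.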

[17] = at 5.0 µM (retest, dose inferred, filed as 0.5)
[18] = at 50.0 µM (retest, dose inferred, filed as 5.0)

Measured: growth inhibition

CCCCCCCCCCCNC=O
inactive: [1]; [17] 7% | [1]; at 11.0 µM -20% | [1]; at 33.0 µM 21% | [2]; at 1.2 µM -7% | [2]; at 3.7 µM -17% | [2]; at 11.0 µM -4% | [2]; at 33.0 µM 30% | [3]; [17] 9% | [4]; at 1.2 µM -15% | [4]; at 3.7 µM -14% | [4]; at 11.0 µM -27% | [4]; at 33.0 µM -20% | [5]; [17] 42% | [6]; at 1.2 µM -21% | [6]; at 3.7 µM -14% | [6]; [17] 22% | [6]; at 11.0 µM -12% | [6]; at 33.0 µM 21% | [7]; at 1.2 µM -45% | [7]; at 3.7 µM -39% | [7]; at 11.0 µM -33% | [7]; at 33.0 µM -5% | [8]; at 1.2 µM -17% | [8]; at 3.7 µM -19% | [8]; at 11.0 µM -11% | [8]; at 33.0 µM 69% | [9]; at 1.2 µM -14% | [9]; at 3.7 µM -17% | [9]; at 11.0 µM -19% | [9]; at 33.0 µM 3% | [10]; [17] -14% | [11]; at 1.2 µM -22% | [11]; at 3.7 µM -22% | [11]; at 11.0 µM -15% | [11]; at 33.0 µM 54%
active: [1]; [18] 96% | [1]; at 50.0 µM 91.3% | [1]; at 100.0 µM 98% | [2]; at 100.0 µM 98% | [3]; [18] 93% | [3]; at 50.0 µM 92.5% | [4]; at 100.0 µM 98% | [5]; [18] 94% | [5]; at 50.0 µM 88% | [6]; [18] 97% | [6]; at 50.0 µM 89.4% | [6]; at 100.0 µM 98% | [7]; at 100.0 µM 98% | [8]; at 100.0 µM 98% | [9]; at 100.0 µM 99% | [10]; [18] 97% | [10]; at 50.0 µM 88.6% | [11]; at 100.0 µM 98%

Cc1ccc(S(=O)(=O)N/N=C/C(Br)=C(/Br)C(=O)O)cc1
inactive: [12]; at 1.2 µM 31% | [12]; at 3.7 µM 59% | [13]; at 1.2 µM 29% | [13]; at 3.7 µM 28% | [13]; at 11.0 µM 43% | [13]; at 100.0 µM 41% | [14]; at 1.2 µM 28% | [14]; at 3.7 µM 46% | [15]; at 1.2 µM 35% | [15]; at 3.7 µM 48% | [16]; at 1.2 µM 41% | [16]; at 3.7 µM 61% | [16]; [17] 38% | [16]; at 50.0 µM 57.8% | [1]; at 1.2 µM 20% | [1]; at 3.7 µM 35% | [1]; [17] -11% | [1]; at 11.0 µM 57% | [1]; [18] 10% | [1]; at 50.0 µM 43.8% | [2]; at 1.2 µM 14% | [2]; at 3.7 µM 28% | [2]; at 11.0 µM 50% | [3]; [17] 1% | [3]; [18] 43% | [3]; at 50.0 µM 62.8% | [4]; at 1.2 µM 3% | [4]; at 3.7 µM 8% | [4]; at 11.0 µM 21% | [4]; at 33.0 µM 54% | [4]; at 100.0 µM 43% | [5]; [17] 24% | [5]; [18] 42% | [5]; at 50.0 µM 25.2% | [6]; at 1.2 µM -5% | [6]; at 3.7 µM 1% | [6]; [17] -27% | [6]; at 11.0 µM 49% | [6]; [18] 37% | [6]; at 50.0 µM 64.2% | [7]; at 1.2 µM -3% | [7]; at 3.7 µM 10% | [7]; at 11.0 µM 48% | [8]; at 1.2 µM 35% | [8]; at 3.7 µM 48% | [9]; at 1.2 µM 28% | [9]; at 3.7 µM 38% | [9]; at 11.0 µM 56% | [10]; [17] 25% | [10]; [18] 69% | [11]; at 1.2 µM 24% | [11]; at 3.7 µM 36% | [11]; at 11.0 µM 64%
active: [12]; at 11.0 µM 86% | [12]; at 33.0 µM 95% | [12]; at 100.0 µM 89% | [13]; at 33.0 µM 91% | [14]; at 11.0 µM 80% | [14]; at 33.0 µM 96% | [14]; at 100.0 µM 82% | [15]; at 11.0 µM 79% | [15]; at 33.0 µM 98% | [15]; at 100.0 µM 89% | [16]; at 11.0 µM 86% | [16]; at 33.0 µM 97% | [16]; [18] 79% | [16]; at 100.0 µM 95% | [1]; at 33.0 µM 96% | [1]; at 100.0 µM 70% | [2]; at 33.0 µM 97% | [2]; at 100.0 µM 95% | [6]; at 33.0 µM 93% | [6]; at 100.0 µM 82% | [7]; at 33.0 µM 99% | [7]; at 100.0 µM 98% | [8]; at 11.0 µM 79% | [8]; at 33.0 µM 98% | [8]; at 100.0 µM 89% | [9]; at 33.0 µM 95% | [9]; at 100.0 µM 77% | [10]; at 50.0 µM 91.9% | [11]; at 33.0 µM 95% | [11]; at 100.0 µM 86%

O=C(O)C1CCCCC1c1c2ccc(=O)cc-2oc2cc(O)ccc12 (centres undefined)
inactive: [12]; at 1.2 µM 2% | [12]; at 3.7 µM -3% | [12]; at 11.0 µM 1% | [12]; at 33.0 µM 39% | [13]; at 1.2 µM -24% | [13]; at 3.7 µM -19% | [13]; at 11.0 µM -21% | [13]; at 33.0 µM 12% | [14]; at 1.2 µM 11% | [14]; at 3.7 µM 16% | [14]; at 11.0 µM 16% | [14]; at 33.0 µM 22% | [14]; at 100.0 µM 38% | [15]; at 1.2 µM 15% | [15]; at 3.7 µM 16% | [15]; at 11.0 µM 21% | [15]; at 33.0 µM 46% | [16]; at 1.2 µM 16% | [16]; at 3.7 µM 19% | [16]; [17] 52% | [16]; at 11.0 µM 9% | [16]; at 33.0 µM 28% | [1]; at 1.2 µM -3% | [1]; at 3.7 µM -1% | [1]; [17] 59% | [1]; at 11.0 µM 3% | [1]; at 33.0 µM 17% | [2]; at 1.2 µM -21% | [2]; at 3.7 µM -20% | [2]; at 11.0 µM -18% | [2]; at 33.0 µM 0% | [3]; [17] 10% | [4]; at 1.2 µM 13% | [4]; at 3.7 µM 14% | [4]; at 11.0 µM 12% | [4]; at 33.0 µM 37% | [5]; [17] 43% | [6]; at 1.2 µM 14% | [6]; at 3.7 µM 22% | [6]; [17] 44% | [6]; at 11.0 µM 27% | [6]; at 33.0 µM 55% | [7]; at 1.2 µM -20% | [7]; at 3.7 µM -18% | [7]; at 11.0 µM -7% | [7]; at 33.0 µM 15% | [8]; at 1.2 µM -26% | [8]; at 3.7 µM -21% | [8]; at 11.0 µM -16% | [8]; at 33.0 µM -1% | [9]; at 1.2 µM -17% | [9]; at 3.7 µM -15% | [9]; at 11.0 µM -15% | [9]; at 33.0 µM 13% | [10]; [17] 47% | [11]; at 1.2 µM -12% | [11]; at 3.7 µM -18% | [11]; at 11.0 µM -3% | [11]; at 33.0 µM 25%
active: [12]; at 100.0 µM 93% | [13]; at 100.0 µM 91% | [15]; at 100.0 µM 95% | [16]; [18] 95% | [16]; at 50.0 µM 86.3% | [16]; at 100.0 µM 90% | [1]; [18] 94% | [1]; at 50.0 µM 86.8% | [1]; at 100.0 µM 92% | [2]; at 100.0 µM 92% | [3]; [18] 77% | [3]; at 50.0 µM 89.5% | [4]; at 100.0 µM 94% | [5]; [18] 87% | [5]; at 50.0 µM 86.4% | [6]; [18] 88% | [6]; at 50.0 µM 86.7% | [6]; at 100.0 µM 92% | [7]; at 100.0 µM 94% | [8]; at 100.0 µM 86% | [9]; at 100.0 µM 91% | [10]; [18] 93% | [10]; at 50.0 µM 81.5% | [11]; at 100.0 µM 93%

Source: PubChem BioAssay (NCI)
